Among the data in PubChem BioAssay (NCI) are growth values, retold here.

About 83,000 compounds went through this panel and 20% of them were active in at least one assay; those are over-represented in the sample as a whole.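 Testing used 96-well plates and a 48-hour single-concentration exposure. Example: -40 means 40% of the starting cells died.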 A number with no mark means an inactive call. Activity calls are given as the source filed them. The calls were made as follows: active = growth percent below 10; inactive = the rest.

In this test the test system is RPMI-8226 leukemia. Put plainly: NCI-60 one-dose screen, 48 h (100 = growth as untreated, 0 = no growth, -100 = all killed). The settings on record: 10 µM unless noted.
As to `CCCCCCC(CC#N)(CCC)CCCC` (stereo unspecified), the growth is 103%.
`COc1ccc(NC(=O)c2ccccc2-c2ccccc2)c(C(N)=O)c1`: the growth was 38.2%.
Take `Cc1ccc(-c2csc(N)n2)cc1`: the growth is 89.2%.
`NS(=O)(=O)c1ccc(N2CC(c3nc4ccccc4[nH]3)CC2=O)cc1` (stereo unspecified): the growth was 103%.
Take `Cc1nn(-c2ccccc2)c2nc(N)c(C3=NCCO3)nc12`: the growth is 87.2%.
In the case of `CCCCNCCCN(CCCC)CCCNCCCC`, the growth was 99.6%.
On to `C1CCC(C(CC2CCCCN2)C2CCCCC2)CC1` (stereo unspecified), for which the growth is 5.39% (active).
Turning to `Oc1c(Cl)cc(Cl)c(Cl)c1Cc1c(O)c(Cl)cc(Cl)c1Cl`, the growth was 6.95% (active).
Consider `CSc1nc(Nc2ccc(S(=O)(=O)Nc3ccon3)cc2)c(C#N)c(-c2ccc(Cl)cc2)n1`, for which the growth is 71.3%.
Turning to `COC(=O)[C@H](Cc1cn(C)cn1)NC(=O)[C@H](Cc1ccccc1)NC(=O)Nc1cc(C(F)(F)F)cc(C(F)(F)F)c1`, the growth was -58.8% [100 µM] (active).
On to `Cn1c(N2N=C(c3ccc(Cl)cc3)CC2c2ccccc2)nc(-c2ccccc2)c(C#N)c1=O` (stereo unspecified), for which the growth was 54.9%.
As for `NC(=NCCCCCCN=C(N)/N=C(\N)Nc1ccc(Cl)cc1)/N=C(\N)Nc1ccc(Cl)cc1`, the growth was 28.4%.
As for `Oc1c(N=Nc2nn[nH]n2)ccc2ccccc12`, the growth was 89.3%.
Take `Cc1ccc(/C=C/C(=O)c2ccc(F)cc2)s1`: the growth is 18.6%.
Consider `CC[N+](CCCCCCCCCC[N+](CC)(c1ccccn1)c1ccccn1)(c1ccccn1)c1ccccn1`, for which the growth is 1.5% (active).
On to `O=C(c1ccc(N2CCOCC2)cc1[N+](=O)[O-])N1CCOCC1`, for which the growth is 128%.
In the case of `Cc1ccc(-c2c3c(N)nc(-c4ccncc4)nc3nc3c2c(C)nn3-c2ccccc2)cc1` it was 62.5%; in that of `COc1cccc(CCN2C(=O)CCC3=C2CCC3=O)c1`, 98.1%; in that of `CC(=O)c1nn(-c2ccccc2)c(=Nc2ccccc2)cc1C`, 100%.
For the molecule `COc1ccc(-c2nc3sc4c(c3c(=O)[nH]2)CCCCCC4)cc1`, the growth is 72%.
Take `CCOC(=O)/C(=C/CC/C(C)=C/CC/C(C)=C/CCc1ccoc1)CC(=O)N1CCCCC1`: the growth is -5.3% (active).
Next, `CC1CC=CCC1C1OCC(C)(C)CO1` (stereo unspecified): 97.2%; `Cc1[nH]c(=O)[nH]c(=O)c1CCSSCCc1c(C)[nH]c(=O)[nH]c1=O`: 104%; `CC(NNC(=S)N1CCCCCC1)c1ccc2ccccc2n1` (stereo unspecified): 56.1%.
With `NS(=O)(=O)c1ccc(-n2nc(-c3ccc(Br)cc3)ccc2=O)cc1`, the growth is 85.7% [100 µM].
Next, `CCOc1cc(CCNS(=O)(=O)c2ccc(C)cc2)c(C(C)=O)cc1OCC`: 40% [100 µM]; `CC(=O)N1N=C(c2ccc(Nc3ccnc4cc(Cl)ccc34)cc2)CC1c1ccc(Cl)cc1` (stereo unspecified): 22.3%; `COC(=O)[C@H](Cc1cnc[nH]1)NC(=O)[C@@H](NC(=O)Nc1cc(C(F)(F)F)cc(C(F)(F)F)c1)C(C)C`: -53% [100 µM] (active).
As to `CCCCCCCCCCCCC1CCCC(C)C1` (stereo unspecified), the growth is 99%.
Regarding `FC(F)(F)c1ccc(-c2cnc(-c3nn[nH]n3)nc2NC2CCCCCC2)cc1`, the growth was 34.5% [50 µM].
With `CCCCCc1c(C)[nH]c(/C=C2\N=C(c3ccc[nH]3)C=C2OCc2ccccc2)c1C`, the growth is -46.2% [100 µM] (active).
On to `COc1c(Br)cc(C(c2cc(Br)c(OC)c(Br)c2)c2ccccc2C(=O)O)cc1Br`, for which the growth was 88.7%.
For the molecule `CCOC(=O)C(C(=O)OCC)C1CCCCC1`, the growth is 101%.
Regarding `N#Cc1ncc(-c2ccc(C(F)(F)F)cc2)c(NC2CCCCCC2)n1`, the growth was -5.45% (active).
Take `CCCCCCCC[Si](OCC)(OCC)OCC`: the growth is 99.2%.
On to `C[C@H]1O[C@@H](O[C@H]2[C@@H](O)C[C@H](O[C@H]3[C@@H](O)C[C@H](O[C@H]4CC[C@]5(C)C6CC[C@]7(C)[C@@H](C8=CC(=O)OC8)CC[C@]7(O)C6CC[C@@H]5C4)O[C@@H]3C)O[C@@H]2C)C[C@H](O)[C@@H]1O` (stereo partly specified), for which the growth is -18.8% (active).
